High-throughput results: PubChem BioAssay, several laboratories
Sampled rows, rich in hits. Any-hit rate of the full collection: about 12%.
CHOP inhibitor: blocks CHOP induction under ER stress. CHO-K1 CHOP-promoter luciferase, tunicamycin-induced, 15-18 h. inhibition, % at 10 µM. actives 3.8% (n = 220,000);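 active = compounds that reduced the stress-induced luciferase reporter signal by more than about 70% of percent inhibition, limit read from the data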;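 note: 0% = tunicamycin plus vehicle and 100% = wells without tunicamycin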
Lmaj promast: Leishmania major promastigote growth inhibition. Leishmania major promastigotes, resazurin fluorescence viability. inhibition, % at 10 µM. actives 9% (n = 200,000). AID 1063; in the data active = inhibition above about 50%;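 note: promastigotes grown with compound for 44 hours at 28 °C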
WT yeast gro inh: growth inhibition of WT yeast, mitochondrial fusion screen. mitochondrial fusion phenotypic screen, WT strain. inhibition, % at 10 µM. actives 2.1% (n = 190,000); in the data active = inhibition above about 58%; tested in S. cerevisiae
Arbovirus anti: blocks arbovirus infection. arbovirus infection cell-based antiviral screen. actives 0.37% (n = 200,000). inhibition, % at 10 µM; in the data active = inhibition above about 30%
L major 1uM: inhibitors of Leishmania major promastigote growth, repeat at 1 uM. shares compounds with Lmaj promast. L. major promastigote growth, resazurin fluorescence, 48 h. inhibition, % at 1 µM. actives 13% (n = 1,100);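 active = inhibition above about 50% in both repeat tests, limit read from the data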
An asterisk follows results filed as active; · = no result shown; ! = a repeat was not active.

SMILES	CHOP inhibitor	Lmaj promast	WT yeast gro inh	Arbovirus anti	L major 1uM
O=C(O)c1cc(-c2cccc(Cl)c2)nc2nc(N3CCCCC3)sc12	-14	63*	21	3	-10
C=CCSc1nnnn1-c1ccc(OC)cc1	17	-3	7	-11	·
CCN(CC)c1ccc(NC(=O)CN2CCN(S(=O)(=O)c3cc(Cl)ccc3OC)CC2)cc1	15	54*	26	-29	66*
COC(=O)CNc1nc(-c2ccccc2F)nc2ccccc12	13	59*	72	-8	56*
O=C(CSc1nc2ccccc2[nH]1)N1c2ccccc2Sc2ccccc21	13	23	45	-10	·
Cc1[nH]c2ccccc2c1C(c1ccccn1)N1CCC(C(N)=O)CC1 (centres undefined)	-50	60*	-7	-22	5
CCCCC(=O)OCC(=O)c1cc(C)n(-c2c(C)n(C)n(-c3ccccc3)c2=O)c1C	30	-8	-28	21	·
CC1(C)Cc2ccccc2C(NNC(=O)c2ccccn2)=N1	6	98*	20	-28	-7
FC(F)(F)c1nc2ccccc2n2c(-c3c(Cl)cccc3Cl)nnc12	36	57*	-10	-9	-5
Nc1nn(S(=O)(=O)c2ccccc2)cc1-c1ccc([N+](=O)[O-])cc1	30	99*	-13	-6	6
CCNc1nc(NCC)nc(-n2nc(C)cc2C)n1	-133	-4	6	1	·
Cc1nc2ccc(C(C(F)(F)F)(C(F)(F)F)C(F)(F)F)cc2[nH]1	73*	100*	84	6	22
c1ccc(-n2nnnc2Oc2cccc3cccnc23)cc1	-22	63*	-16	-16	-12
CC(C)CC(=O)OC1C(N2CCOCC2)c2c(ccc(/C=C/C(=O)N3CCOCC3)c2O)OC1(C)C (centres undefined)	16	90*	-2	9	-16
N#CC(c1ccc(Cl)cc1)c1ccc2c(C(F)(F)F)cc(C(F)(F)F)nc2n1 (centres undefined)	·	100*	85*	-29	56*
NNC(=S)NCc1ccccc1	9	·	·	·	·
Cc1ccc(NC2(c3nnnn3-c3c(C)cccc3C)CCCCC2)cc1	-6	97*	82*	5	-3
Cc1ccc(-c2cc(Cc3ccncc3)c(=O)[nH]n2)cc1	15	·	·	·	·
Cc1nn(-c2ccccn2)c2c1C(=O)C(Br)CC2 (centres undefined)	-185	100*	-9	-8	85*
COc1cc(/C=N/NC(=S)Nc2cccc(C(=O)O)c2)cc(OC)c1OC	0	-5	-5	-9	·
COc1ccc(CNC(=O)Cn2nnc(-c3ccc(NC(=O)C4CCCCC4)cc3)n2)cc1	-5	-1	-8	-24	·
Brc1cnc(N2CCCC2)nc1N1CCOCC1	13	3	55	1	·
CC1(C)CC2(CC(c3cccs3)c3cc(Cl)c(O)cc3O2)NC(=S)N1 (centres undefined)	-5	92*	17	-34	-10
Cc1ccc(C(CCN)c2ccco2)cc1 (centres undefined)	53	98*	6	6	-9
Cc1ccccc1Cn1cc(NC(=O)CCCn2nc([N+](=O)[O-])cc2C)cn1	-9	-8	-14	-1	·
SMILES	CHOP inhibitor	Lmaj promast	WT yeast gro inh	Arbovirus anti	L major 1uM
Cc1cc(Nc2ncc(Cl)cc2Cl)n(-c2ccccc2C)n1	-4	82*	57	-9	-11
O=C1CC(C(=O)O)S/C(=N\N=C\c2ccc(Br)cc2)N1 (centres undefined)	-16	·	·	·	·
NNC(=O)/C=C/c1ccc(Cl)cc1Cl	12	4	15	-8	·
CCN1C(=C(C#N)C#N)C=Cc2cc(C)ccc21	2	0	0	1	·
COc1cc(NC(=O)Cn2nnc(-c3ccncc3)n2)cc(OC)c1	15	90*	-2	8	-10
C=CCc1ccc(OCCCCCN2CCOCC2)c(OC)c1	37	100*	20	-18	58*
COc1ccc(OC)c(CNC(=O)C2CCN(S(C)(=O)=O)CC2)c1	-11	-6	3	-2	·
Cc1ccc(C)c(C(=O)CCC(=O)NCc2ccc(Cl)cc2)c1	5	-7	3	-5	·
COc1ccc2nc(NC(=O)CS(=O)(=O)Cc3ccccc3)sc2c1	20	3	3	7	·
Nc1cccc2nc3ccccc3cc12	·	101*	40	-32	79*
CC(NC(=O)COC(=O)CCc1nc2ccccc2c(=O)[nH]1)c1ccccc1 (centres undefined)	0	-7	4	18	·
Cc1ccc(N2CN(Cc3cccnc3)CNC2=S)c(C)c1	-4	86*	-12	8	46
COc1ccccc1CNc1cc(-c2ccccc2)ccc1OC	56	36	8	9	·
Cc1cc(OCC(=O)Nc2nnc(C3CC3)s2)ccc1[N+](=O)[O-]	-12	3	-9	-16	·
O=C(O)c1cccnc1Sc1ccccc1	-13	56*	-16	-6	-13
COC(=O)C1=C(N)N(c2ccc(F)cc2)C2=C(C(=O)CCC2)C1c1ccc2c(c1)OCO2 (centres undefined)	-6	72*	7	-1	15
CN(C)CCNc1c2c(c(C#N)c3nc4ccccc4n13)CCCC2	·	54*	-6	-3	-16
CC1(C)OC(=O)N(c2ccccc2)C12C=Cc1c(ccc3ccccc13)O2 (centres undefined)	23	83*	78*	-12	-12
O=C(/C=C/c1c(Cl)cccc1Cl)n1cccn1	30	-1	19	-4	·
COC(=O)C1=C(C(=O)OC)SC2(S1)C(C(=O)OC)=C(C(=O)OC)SC1=C2c2cccc(C)c2NC1(C)C	50	100*	8	-3	6
CN(C)c1ccc(N2CN=C3SCC(=O)N3C2)cc1	-45	62*	12	-7	5
O=C(Nc1nc(-c2ccccc2)cs1)C1CCCN(S(=O)(=O)c2ccccc2)C1 (centres undefined)	·	45	-1	5	·
Cc1ccc(S(=O)(=O)N(C)c2ccc(OCC(=O)Nc3cccc(-n4cnnn4)c3C)cc2)cc1	9	·	·	·	·
CC1(C)CN(c2ccccc2)N(C(=O)c2ccc(C#N)cc2)C1=O	-7	54*	-14	-36	-16
CC(C)(C)C(=O)[C@@H]1[C@@H]2C(=O)N(Cc3ccccc3)C(=O)[C@@H]2[C@H]2c3ccccc3C=CN12	3	68*	22	-7	-8
SMILES	CHOP inhibitor	Lmaj promast	WT yeast gro inh	Arbovirus anti	L major 1uM
CC(=O)c1cccc(NC(=O)C(C)N(C)CC(=O)Nc2ccc(Cl)cc2)c1 (centres undefined)	9	·	·	·	·
CC1=NNC(=O)C1CC(=O)N/N=C/C=C/c1ccccc1 (centres undefined)	6	·	·	·	·
S=c1[nH]nc(-c2cc(-c3ccco3)[nH]n2)n1-c1cccc2ccccc12	2	98*	-19	4	2
CCCn1nc(C(=O)OCC(=O)Nc2ncc(Cl)c(C)c2Cl)c2ccccc2c1=O	8	-3	-1	9	·
CCOC(=O)c1cccnc1SCC(=O)Nc1ccc(C)cc1	23	2	1	-3	·
c1cnc2c(c1)ccc1cccnc12	74*!	100*	35	-23	52*!
Cc1nn(CCCC(=O)N2CCN(c3ccc(F)cc3)CC2)c(C)c1[N+](=O)[O-]	13	23	2	0	·
O=[N+]([O-])c1ccc(Oc2ccc(/C=N/O)cc2)nc1	7	-5	1	-1	·
CC(C)c1ccc(S(=O)(=O)c2ccc(NN)cc2)cc1	14	97*	69*	-4	-4
